Measurements as given in the supplement of paper PMC10981050.
Values joined by “and” are separate entries in the source; they are usually repeats but may differ in a detail not shown here. Equal values may be shown once. Where a name gives a salt, the structure may show the parent alone.

Legend:
Assay in all cases: cell viability relative to vehicle control; higher = less cytotoxic
Details in all cases: 10 µM
K562 = tested on: K562
Outline: (§1)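 After removal of identity-inconsistent compounds, the Selleck bioactive, kinase and epigenetic probe libraries were screened on CRISPR-edited mutant clones and isogenic wild-type clones of four leukaemia lines. Plates were 384-well, each well holding 2000 cells in 50 µL medium and receiving a single 10 µM acoustically dispensed dose. CellTiter-Glo luminescence was read 48 h later, after the supernatant was taken off. Genedata Screener was used to express viability as percent of the on-plate vehicle control.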

MARIMO = tested on: MARIMO
Outline: as §1

MOLM14 = tested on: MOLM14
Outline: as §1

OCI-AML2 = tested on: OCI-AML2
Outline: as §1

Structure (SMILES) | cell viability (K562; SRSF2 genotype: SRSF2 P95H/wt) | cell viability (K562; SRSF2 genotype: SRSF2 wt/wt) [%] | cell viability (MARIMO; SRSF2 genotype: SRSF2 P95H/wt) [%] | cell viability (MARIMO; SRSF2 genotype: SRSF2 wt/wt) [%] | cell viability (MOLM14; SRSF2 genotype: SRSF2 P95H/wt) [%] | cell viability (MOLM14; SRSF2 genotype: SRSF2 wt/wt) [%] | cell viability (OCI-AML2; SRSF2 genotype: P95H/wt) [%] | cell viability (OCI-AML2; SRSF2 genotype: wt/wt) [%]
C[C@@H](O)[C@H]1C(=O)N2C(C(=O)O)=C([C@H]3CCCO3)S[C@H]12 [Faropenem Sodium] | 89.8% and 77.8% | 82 | 88.3 | 94.3 | 88.3 | 90.3 | 87.1 | 97.4
[Na+].[Na+].[Na+].[Na+].[Na+].[Na+].[O]=[W](=[O])([O-])[O-].[O]=[W](=[O])([O-])[O-].[O]=[W](=[O])([O-])[O-].[O]=[W](=[O])=[O].[O]=[W](=[O])=[O].[O]=[W](=[O])=[O].[O]=[W](=[O])=[O].[O]=[W](=[O])=[O].[O]=[W](=[O])=[O].[O]=[W](=[O])=[O].[O]=[W](=[O])=[O].[O]=[W](=[O])=[O] [SodiuM Metatungstate] | 103% and 109% | 106 | 121 | 106 | 103 | 109 | 88.9 | 93.5
COc1ccc(/C=C/C(=O)C2(C(=O)/C=C/c3ccc(OC)c(OC)c3)CCCCC2)cc1OC | 5.82% and 13.9% | 10.6 | 2.25 | 2.73 | 0.4 | 0.31 | 0.35 | 0.43
C=C1CCC[C@]2(C)C=C3OC(=O)C(C)=C3C[C@@H]12 [Atractylenolide I] | 102% and 110% | 106 | 97.2 | 102 | 103 | 103 | 116 | 91.6
O=C(O)[C@H](O)c1ccccc1 [(R)-(-)-Mandelic acid] | 94% and 92.9% | 89.4 | 91.2 | 105 | 91.8 | 92.6 | 98.2 | 106
CS(=O)(=O)c1ccc(-c2cnc(NCc3ccco3)n3cnnc23)cc1 | 99.9% and 93.9% | 97.2 | 103 | 99.5 | 100 | 98.5 | 101 | 110
CCN1CCN(Cc2ccc(-c3cc4c(N[C@H](C)c5ccccc5)ncnc4[nH]3)cc2)CC1 | 3.36% and 7.86% | 8.31 | 52.9 | 58.4 | 12.6 | 11.8 | 13.8 | 23
CCC(=O)O[C@H]1[C@H](O[C@@H]2[C@@H](C)[C@H](O[C@H]3C[C@@](C)(OC)[C@@H](O)[C@H](C)O3)[C@@H](C)C(=O)O[C@H](CC)[C@@](C)(O)[C@H](O)[C@@H](C)C(=O)[C@H](C)C[C@@]2(C)O)O[C@H](C)C[C@@H]1N(C)C [Erythromycin estolate] | 92.3% and 89.5% | 90.4 | 92.3 | 105 | 96.4 | 95.8 | 77.5 | 76.8
Cc1cc(Nc2cc(N3CCN(C)CC3)nc(Sc3ccc(NC(=O)C4CC4)cc3)n2)n[nH]1 [VX-680 (MK-0457, Tozasertib)] | 16.4% and 18.7% | 14.8 | 53.6 | 38 | 6.03 | 9.53 | 14.4 | 19.3
O=C1NC(=O)/C(=C/c2ccc(-c3ccc(F)cc3O)o2)S1 | 94.7% and 95.1% | 88.4 | 75.9 | 79.2 | 89.3 | 100 | 62.3 | 59
CCn1cc(C(=O)O)c(=O)c2cc(F)c(N3CCN(C)CC3)cc21 [Pefloxacin mesylate] | 97.5% and 101% | 96.6 | 105 | 100 | 100 | 103 | 109 | 115
C[C@@H](Oc1ccc2[nH]nc(/C=C/c3cnn(CCO)c3)c2c1)c1c(Cl)cncc1Cl | 36.1% and 35.5% | 30.1 | 6.39 | 5.47 | 0.8 | 0.16 | 0.48 | 4.14
Cc1ccsc1C(=CCCN1CCC[C@@H](C(=O)O)C1)c1sccc1C [Tiagabine] | 100% and 93.4% | 96.7 | 91.8 | 109 | 97 | 101 | 89 | 111
OC(c1ccccc1)(c1ccccc1)C12CC[N+](CCOCc3ccccc3)(CC1)CC2 [Umeclidinium bromide] | 81.8% and 94.9% | 89.5 | 76.2 | 90.9 | 86.5 | 81.6 | 75.6 | 85.1
S=C(N/N=C1/CCCc2cccnc21)N1CCN(c2ccccn2)CC1 | 16.2% and 6.78% | 26.6 | 28 | 25.2 | 22.1 | 13.9 | 22.8 | 30.5
Cn1cc(-c2ccncc2)c(-c2ccc(OCc3ccc4ccccc4n3)cc2)n1 | 79.8% and 91.7% | 91.2 | 93 | 90.4 | 65 | 71.4 | 71.5 | 68
O=S(=O)(c1cccc2cnccc12)N1CCCNCC1 [Fasudil HCl (HA-1077)] | 97.2% and 90.4% | 94 | 81.6 | 92.8 | 75 | 94.4 | 70.3 | 75.3
CNC(=O)c1c(F)cccc1Nc1nc(Nc2cc3c(cc2OC)CCN3C(=O)CN(C)C)nc2[nH]ccc12 | 6.79% and 7.34% | 5.25 | 46.2 | 38.8 | 0.66 | 0.35 | 0.91 | 1.46
Cc1cc(O)c(C(=O)N[C@@H](C(=O)N[C@@H]2C(=O)N3C(C(=O)O)=C(CSc4nnnn4C)CS[C@H]23)c2ccc(O)cc2)cn1 [Cefpiramide sodium] | 111% and 107% | 104 | 109 | 115 | 107 | 110 | 99.7 | 99.8
